Only some compounds are listed: those with a hit (about 4% of all), similar ones and a draw of the others.
MITF act – activators of MITF-driven TRPM1 promoter reporter, primary screen, cell-based, SK-MEL-5, luciferase, single point; SK-MEL-5 TRPM1-promoter luciferase, 24 h; % of positive control, neutral wells = 0; activation, % at 12.5 µM; 300,000 compounds, 0.75% hits;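 active means mean activation of at least 80% with every replicate also reaching 80%; inconclusive means mean reaches 80% but some replicate falls short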;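 further: 0% = neutral control wells and 100% = parthenolide positive control wells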
PAX8 inh HTS – inhibitors of PAX8-driven TPO luciferase reporter, primary screen, RMG-I cells, single concentration | 360,000 compounds, 1.2% hits | SteadyGlo, 24 h | AID 652154, 2013 | inhibition, % at 12.6 µM;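 active means mean replicate inhibition at least 60% with every replicate also reaching 60%; inconclusive means only one of the two criteria is met; inactive means mean below 60% and not all replicates reaching 60%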;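 further: luciferase light reporting Pax8 driven TPO promoter activity; plate controls were median of neutral control wells for no effect and mitoxantrone controls for full effect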
MITF TRPM1 inh – inhibitors of MITF-dependent TRPM1 promoter reporter, primary screen, cell-based, SK-MEL-5, single point, luciferase | inhibition, % at 12.5 µM | SK-MEL-5 TRPM1 promoter luciferase, 24 h | 330,000 compounds, 0.83% hits;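 active means mean inhibition across replicates of 60% or more, whatever share of single replicates reaches that level; inconclusive means some that reach 60%, reason not given; inactive means mean inhibition across replicates below 60%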
EWS-Fli block – EWS/Fli-driven NR0B1 reporter inhibitors, primary screen, A673 cells, NR0B1 luciferase, luminescence, MLPCN library; AID 651661, 2012; inhibition, % at 12.6 µM; viability-normalised; 350,000 compounds, 0.67% hits;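 active means mean inhibition of at least 50% after viability correction, with every replicate also passing that limit; inconclusive means mean reaches 50% but only one of two replicates passes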;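 further: firefly luciferase signal divided by Alamar Blue viability fluorescence both relative to DMSO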
Wnt act – Wnt/beta-catenin pathway activators, primary screen, cell-based, plate reader, single point; Wnt/beta-catenin reporter cell assay, activator; activation, % at 9.35 µM; 300,000 compounds, 1.2% hits; in the data active means activation above about 30%, passing the limit was not always enough; inconclusive means no clear call, values can overlap the other calls;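 further: 0% = neutral control wells and 100% = positive control wells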
esBAF inh – Bmi1 luciferase reporter increase in mESCs, primary screen, esBAF inhibitor project, mouse ES cells, Bmi1 luciferase knock-in, single point; 24 h; 100% = twice the neutral-well signal; reporter increase, % at 12.5 µM; 350,000 compounds, 2% hits; in the data active means activation above about 40%; inconclusive means no clear call, values can overlap the other calls;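 further: 0% = median of the plate's neutral control wells and 100% = double that signal; a rise in the Bmi1 reporter signal indicates esBAF inhibition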
An asterisk follows results filed as active; ? = inconclusive; . = no result shown.

SMILES | MITF act | PAX8 inh HTS | MITF TRPM1 inh | EWS-Fli block | Wnt act | esBAF inh
COc1cc(C2c3cc4c(cc3CC3COC(=O)C32)OCO4)cc(OC)c1OC (configuration not stated) | . | . | . | 57.3* | -20.2 | -12.4
NC(N)=N/N=C/c1ccc(N(c2ccccc2)c2ccccc2)cc1 | -100.5 | 81.3* | 101.5* | 58.4* | -2.2 | -16.4
CN(C)c1ccc(/C=C/C=C2/C(=O)NC(=O)N(c3ccccc3)C2=O)cc1 | -83.1 | 32.4 | 83.1* | 57.2* | -6.1 | .
Cc1ccccc1-[n+]1c(-c2ccccc2)cc(-c2ccccc2)cc1-c1ccccc1 | -87.1 | 94.9* | 89.6* | 42.5 | -15.7 | -71.9
O=C(Cc1cccnc1)N1CCCCN2[C@@H](CO)[C@@H](c3ccc(C#CC4CC4)cc3)[C@@H]2C1 | . | 2.7 | . | -9.3 | . | .
COC(=O)[C@@H]1[C@@H](CO)[C@@H]2Cn3c(ccc(C4=CCCCC4)c3=O)[C@H]1N2C(=O)NC(C)C | . | -4.8 | . | 11.3 | . | 3.3
COc1cc2c(cc1/C=C/[N+](=O)[O-])OCO2 | -81.9 | 37.0 | 78.6* | 19.0 | 15.9 | 1.8
Clc1ccc(C(c2ccc(Cl)cc2)n2cc[n+](CC(OCc3ccc(Cl)cc3Cl)c3ccc(Cl)cc3Cl)c2)cc1 (configuration not stated) | -102.5 | 97.3* | 102.7* | 49.4 | -22.5 | -84.0
O=C1NC(=O)C(=Cc2ccc(-c3ccc(S(=O)(=O)N4CCOCC4)cc3)o2)C(=O)N1 | -8.5 | -28.1 | 4.6 | -5.0 | -2.2 | -0.2
CCN(CCCl)c1cc(CN(C)C)cc(NC(=O)c2ccc(C(=O)Nc3cc(CN(C)C)cc(N(CC)CCCl)c3)cc2)c1 | -97.6 | 108.2* | 98.0* | 60.3* | -11.3 | -85.0
COC(=O)C1=C(c2ccc(F)cc2OCc2ccccc2)C[C@@H]2CC[C@H]1N2C(=O)NCc1ccc(C)cc1 | 4.5 | 102.2* | -0.8 | 2.4 | -3.7 | 1.4
O=c1[nH]c2ccccc2n1C1CCN(C(c2nnnn2C2CCCC2)C2CC2)CC1 (configuration not stated) | . | 11.3 | . | 14.1 | -1.5 | -0.3
O=c1[nH]c2ccccc2n1C1CCN(C(c2nnnn2Cc2ccccc2)C2CC2)CC1 (configuration not stated) | . | 85.8* | . | 4.5 | -2.8 | 10.6
COc1ccc(Oc2cc(NC(=O)c3nn(C)cc3[N+](=O)[O-])cc([N+](=O)[O-])c2)cc1 | -80.7 | . | 81.1* | 27.6 | -13.2 | -3.2
COc1ccc(/C=N\N=C(N)N)cc1 | 1.5 | -13.6 | -0.9 | 5.3 | -1.6 | .
CC(C)(C)n1nnnc1C(CCc1ccccc1)N1CCC(n2c(=O)[nH]c3ccccc32)CC1 (configuration not stated) | . | 16.4 | . | 20.0 | -3.0 | -10.7
CCN1/C(=C/C=C/C2=[N+](CC)c3ccccc3C2(C)C)C(C)(C)c2ccccc21 | . | 106.3* | . | 59.1* | -2.6 | -77.0
O=C1NC(=O)N(c2ccccc2)C(=O)/C1=C/C=C/c1ccco1 | -94.0 | -23.8 | 94.7* | 59.7* | 15.4 | -11.2
N#Cc1c(Br)n(C2OC(CO)C(O)C2O)c2ncnc(N)c12 (configuration not stated) | . | 81.9* | 36.1 | 30.2 | -5.6 | .
CCCC#Cc1ccc([C@@H]2[C@H]3CN(C(=O)Cc4ccccn4)CCCCN3[C@H]2CO)cc1 | . | -1.6 | . | 0.3 | . | .
COC(=O)[C@H]1N[C@H]2c3ccc(C4=CCCC4)c(=O)n3C[C@H]2[C@@H]1CO | . | . | . | -1.5 | . | -3.4
O=C1C(=O)c2ccccc2-c2ccccc21 | -109.8 | ? | 109.8* | 82.1* | -24.5 | ?
O=C(Cc1ccccn1)N1CCCCN2[C@H](CO)[C@@H](c3ccc(C#Cc4ccccc4)cc3)[C@@H]2C1 | . | 33.8 | . | -3.1 | . | .
CCc1ccc(N2C(=O)NC(=O)/C(=C\c3cccn3CCOc3ccc(C(C)C)cc3)C2=O)cc1 | 13.1 | -98.5 | -9.6 | . | 34.1* | .
O=C(O)[C@@H]1[C@@H](CO)[C@@H]2Cn3c(cccc3=O)[C@H]1N2C(=O)c1ccccc1 | . | . | . | -3.2 | . | -0.4
SMILES | MITF act | PAX8 inh HTS | MITF TRPM1 inh | EWS-Fli block | Wnt act | esBAF inh
COc1ccc(CC2C(=O)NC(C)C(=O)N(C)C3C(=O)N(C)C(Cc4ccc(O)c(c4)Oc4ccc(cc4)C3O)C(=O)NC(C)C(=O)NC(C)C(=O)N2C)cc1 (configuration not stated) | . | 110.5* | 104.2* | 43.9 | -10.0 | .
CC=Cc1ccc2n(c1=O)C[C@@H]1[C@@H](CO)[C@H](C(=O)O)[C@H]2N1S(=O)(=O)c1ccccc1C (mixture of isomers) | . | -5.9 | . | -3.1 | . | 0.4
CN1C(=O)/C(=C/C=C/c2ccco2)C(=O)NC1=S | 4.4 | 7.5 | 2.5 | 1.6 | 0.6 | .
COC(=O)[C@H]1[C@H](CO)[C@H]2Cn3c(cccc3=O)[C@@H]1N2CCc1ccccc1 | . | . | . | 8.6 | . | -1.0
COC(=O)[C@H]1[C@H](CO)[C@H]2Cn3c(ccc(-c4ccc(OC)cc4)c3=O)[C@@H]1N2C(=O)c1ccccc1F | . | -2.2 | . | 4.4 | . | -0.4
CC(O)C1C=CC=CC(=O)OC2CC3OC4C5OC5(C)C(O)CC4(COC(=O)C(O)C(C)CCO1)C2(C)C31CO1 (configuration not stated) | -79.0 | 112.7* | 79.2* | 29.4 | -3.0 | .
COc1ccc(NC2=NCC(C)S2)cc1 (configuration not stated) | 6.7 | 7.4 | -7.9 | -2.1 | 3.7 | 2.2
CC1CCOC(=O)C=CC=CC(=O)OC2CC3OC4C5OC5(C)C(O)CC4(COC(=O)C1O)C2(C)C31CO1 (configuration not stated) | . | 103.6* | 80.4* | 22.0 | -25.6 | .
CCOC(=O)c1ccccc1N | 3.6 | . | 1.3 | -1.2 | -1.5 | -8.0
CC1CC(C)(O)CC(C(O)CC2CC(=O)NC(=O)C2)C1=O (configuration not stated) | . | 123.4* | 67.4* | 46.4 | -5.7 | .
Nc1ccccc1C(=O)OCc1ccc([N+](=O)[O-])cc1 | 53.9 | -16.0 | -52.0 | -71.0 | 4.0 | 57.4*
COc1cc(C2c3cc(O)c(OC)cc3CC3C(=O)OCC32)ccc1O (configuration not stated) | -13.1 | . | 15.8 | -8.4 | 3.4 | -2.8
O=C(Cc1ccncc1)N1CCCCN2[C@H](C1)[C@@H](c1ccc(C#CC3(O)CCCC3)cc1)[C@@H]2CO | . | 6.0 | . | . | . | .
